# In the library only some 11% were active in any assay of this set; here they are far more common.
# GoLoco inh red: blocks human Gai1 binding to RGS12 GoLoco peptide, red readout | P63096 | Potency, µM (doses to about 61.6 µM), inactives show at the top dose activity, negative = inhibition, actives largely listed as inhibitors | Gai1:RGS12 GoLoco peptide FP, rhodamine, 10 min | AID 880 | 230,000 compounds, 0.44% hits; active means well fitted inhibition curve with a large enough effect, not every such curve was filed as active; inactive means no such curve, though single readings can be large or run the other way; further: potency means the concentration at half of the fitted maximal effect; on the % scale 0 is the no-effect control and ±100 the full control effect; nearly all actives have a fitted effect of over 30% in size
# ALDH1A1 inh: blocks purified human ALDH1A1 activity; AID 1030; Purified ALDH1A1, NADH fluorescence, propionaldehyde substrate; P00352; Potency, µM (doses to about 75.3 µM), inactives show at the top dose activity, negative = inhibition, actives largely listed as inhibitors; 220,000 compounds, 7.3% hits; active means well fitted inhibition curve with a large enough effect, not every such curve was filed as active; inconclusive means small, poorly fitted or top-dose-only effect, or another doubt; inactive means no such curve, though single readings can be large or run the other way;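 further: potency means the concentration at half of the fitted maximal effect; plate controls were no enzyme wells and a reference inhibitor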
# Target sequence (P00352 whole entry, looked up): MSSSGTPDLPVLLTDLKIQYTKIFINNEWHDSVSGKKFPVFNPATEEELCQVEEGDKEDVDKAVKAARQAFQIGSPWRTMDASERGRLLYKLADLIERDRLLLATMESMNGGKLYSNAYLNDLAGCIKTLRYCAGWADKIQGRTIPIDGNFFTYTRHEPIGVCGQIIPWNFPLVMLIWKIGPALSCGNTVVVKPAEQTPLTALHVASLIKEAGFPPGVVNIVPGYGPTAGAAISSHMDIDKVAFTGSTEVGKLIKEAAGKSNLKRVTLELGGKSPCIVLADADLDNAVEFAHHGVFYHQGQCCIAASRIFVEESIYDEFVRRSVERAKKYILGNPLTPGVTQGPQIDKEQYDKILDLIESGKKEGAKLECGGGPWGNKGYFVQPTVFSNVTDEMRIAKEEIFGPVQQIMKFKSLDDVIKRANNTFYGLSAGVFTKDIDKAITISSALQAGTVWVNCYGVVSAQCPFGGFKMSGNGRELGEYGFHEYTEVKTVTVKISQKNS
# HPGD inh: HPGD (human) dehydrogenase inhibition; P15428; purified HPGD, NADH fluorescence kinetic, PGE2 substrate; Potency, µM, inactives show top-dose activity change, negative = inhibition, usual class: inhibitors; 150,000 compounds, 4.3% hits; active means well fitted inhibition curve with a large enough effect, not every such curve was filed as active; inconclusive means small, poorly fitted or top-dose-only effect, or another doubt; inactive means no such curve, though single readings can be large or run the other way; further: potency means the concentration at half of the fitted maximal effect; on the % scale 0 is the no-effect control and ±100 the full control effect
# Target sequence (P15428 whole entry, looked up): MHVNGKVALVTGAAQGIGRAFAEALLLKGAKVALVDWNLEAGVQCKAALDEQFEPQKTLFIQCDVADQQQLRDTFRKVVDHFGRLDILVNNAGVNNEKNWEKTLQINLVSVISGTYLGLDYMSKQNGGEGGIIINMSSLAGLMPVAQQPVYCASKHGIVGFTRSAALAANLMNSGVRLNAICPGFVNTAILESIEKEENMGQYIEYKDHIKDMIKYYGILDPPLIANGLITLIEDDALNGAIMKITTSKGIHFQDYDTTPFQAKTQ
#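 NADH formation kinetics: reaction with 30 uM PGE2 and 1 mM NAD+ (final), 20 nM enzyme, Tris-HCl pH 8 with Tween 20, after 15 min compound preincubation at room temperature. Fluorescence change, last versus first of five reads.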
# HTT ATP protect: protects HTT-Q103 PC12 cells, measured by ATP | AID 1471 | 230,000 compounds, 0.14% hits | PC12 HTT-Q103 induced, cytoprotection, ATP luminescence, 40 h | Potency, µM (titrated, usually from 56.4 µM), inactives show cytoprotection (ATP increase), hits mostly activators; further: potency means the concentration at half of the fitted maximal effect; % of control where 0% means no effect; nearly all actives have a fitted effect of over 45% in size
#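 Huntington model: PC12 line, ecdysone-inducible HTTQ103 exon1–GFP, tebufenozide 100 nM. Test articles in a dose series. Endpoint luminescence from cellular ATP.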
# PNC assembly inh: perinucleolar compartment assembly inhibition; PC3M PTB-GFP, PNC prevalence imaging, 16 h; stronger effect = lower value; activity change (PNC), negative = inhibition, % at 10 µM; 140,000 compounds, 3.1% hits;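 active means readout at or below -70, meaning at least 70% loss of cells showing the perinucleolar compartment, a nuclear body marking cancer cells; inconclusive means readout between -30 and a set limit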;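 further: plate controls were DMSO wells for no effect and camptothecin positive control wells for full effect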
#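 PC3M cells stably expressing PTB-GFP, 750–1000 cells/well, treated 16 h at 37 °C with compound (23 nl of library stock), in duplicate. After paraformaldehyde fixation and Hoechst stain, imaged at 20x; PNC prevalence scored by image analysis.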
# HttQ103 aggreg: inhibitors of mutant huntingtin aggregate formation in PC12 cells; PC12 HttQ103-GFP aggregates, Acumen cytometry, 40 h; Potency, µM (titrated, usually from 46.1 µM), inactives show top-dose activity change, negative = inhibition, most hits filed as inhibitors; 220,000 compounds, 1.1% hits; further: potency means the concentration at half of the fitted maximal effect; on the % scale 0 is the no-effect control and ±100 the full control effect; nearly all actives have a fitted effect of over 60% in size
#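 Ecdysone-promoter PC12 model expressing HTT exon 1 Q103 fused to GFP, induced by tebufenozide at 100 nM final. Compounds titrated; aggregates sized 1–25 µm scored on a 488 nm laser cytometer.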
# Active calls of the source: *; u = inconclusive; x = no result given; [ ] = another dose, or the depositor's remark. Unless noted, the call rests on the fitted dose curve; in most records, active means well fitted curve in the direction sought with a large enough effect; inconclusive means small, poorly fitted or top-dose-only effect, or another doubt; inactive means no such curve, though single readings can be large; an effect the other way counts as inactive or inconclusive.
SMILES,GoLoco inh red,ALDH1A1 inh,HPGD inh,HTT ATP protect,PNC assembly inh,HttQ103 aggreg
CCCn1c(=S)[nH]c2ccccc2c1=O,5.2%,2.3%,x,-25.5%,x,6.9%[9.22 µM]
COc1ccc(C(=O)Nc2ccc3c(c2)nc2n3CCSC2)cc1,108.6%,u,u,4.9%,12.9,32.2%
CCN1CC2CCCC3(C1)C(=O)NC1(CCCCC1)N=C23 (configuration not stated),-22.3%,31.6µM*,-9.8%,-10.8%,34.5,-28.9%
O=C(O)c1ccc2cccc(O)c2n1,6.1%,9.3%,x,8.7%[10 µM],x,-3.0%[9.22 µM]
CCN(CC)C(=S)SCC(=O)Nc1ccc(F)cc1,4.9%,u,17.8µM*,-14.7%,5.2,10.2%
COC(=O)c1sc(N2C(=O)c3oc4ccccc4c(=O)c3C2c2cccs2)nc1C (configuration not stated),2.8%,-4.4%,-9.7%,5.3%[1.9 µM],20.4,-4.6%
N#Cc1c(/N=C/c2ccco2)sc2c1CCCCC2,4.5%,14.1µM*,-27.6%,-14.4%,-5.5,-26.7%
O=C(NCc1ccccc1)c1csc2c1CCCCC2,41.0%,17.8µM*,8.91µM*,-9.0%[10 µM],-29.2,-10.2%
Cc1ccc2[nH]c(C)cc(=O)c2c1,20.1%[136 µM],u,-23.2%,-32.2%[96.6 µM],x,x
c1ccc(N2CCN(C3CCSC3)CC2)cc1 (configuration not stated),-3.8%,17.8µM*,-14.1%,-5.8%,-7.5,-5.4%
Cc1cn2c(nc1=O)OC1C(O)C(COC(=O)c3ccccc3)OC12 (configuration not stated),-20.2%,3.16µM*,-0.6%,-18.9%[10 µM],-22.2,u
Cc1ccc(/C=C/C(=O)c2ccccc(=O)c2O)cc1C,18.9%,u,-26.8%,x,-6.7,-14.6%
COc1ccc(N2CCN(c3ncnc4c3[nH]c3ccccc34)CC2)cc1,2.5%,-0.1%,-6.1%,-46.3%,-14.2,u
N#Cc1cc(C(=O)c2cc(F)ccc2O)cn(-c2nccs2)c1=O,99.8%,u,11.2µM*,0.0%[10 µM],-5.4,-7.9%
CC1=CC(=O)C2C(C)(C)CCC[C@@]2(C)[C@@]1(O)CCc1ccoc1 (some centres not stated),1.3%,u,-8.5%,x,x,x
O=C(Nc1cccc(F)c1)c1ccccc1,7.8%,2.0%,31.6µM*,-12.2%,-1.5,-13.7%
Cc1ccc(N(CC(N)=O)C2SC(=O)N(Cc3cccc(C(=O)O)c3)C2=O)cc1 (configuration not stated),4.7%,20µM*,-9.4%,21.6%,28.8,-5.8%
CCCCCCC(C)n1[nH]c(=O)c2c(C)cc(=O)[nH]c21 (configuration not stated),-0.7%,6.8%,-10.6%,-29.9%[0.074 µM],8.3,11.2µM*
O=C(CNC(=S)N(Cc1ccccc1)Cc1ccccc1F)NCc1ccc(Cl)cc1,5.0%,u,x,-78.8%,x,u
CCCCSc1nc(N)c(C#N)c(-c2cccs2)c1C#N,1.5%,u,u,-54.2%,u,35.5µM*
COc1ccc(C(=O)CC(=O)c2ccc(C(C)(C)C)cc2)cc1,16.6%,u,-5.7%,-41.2%,x,2.4%
CCOC(=O)CNC(=O)CSc1nc2cccnc2n1C1CCCCC1,5.0%,0.4%,-13.2%,-5.0%,-92.5*,-3.2%
O=C1c2ccccc2S(=O)(=O)N1CC(O)COc1ccc(Br)cc1 (configuration not stated),13.1%,u,u,-11.1%,-105.5*,-0.7%
CCOc1cc(-c2nc(-c3ccccc3)c(-c3cc([N+](=O)[O-])ccc3C)[nH]2)ccc1O,-14.7%,6.31µM*,-2.4%,-86.6%,-2.0,u
CCCn1c(NC(=O)c2cccc(S(=O)(=O)N3CCCC3)c2)nc2ccccc21,14.3%,u,-14.7%,-1.3%[0.074 µM],-23.2,11.2µM*
SMILES,GoLoco inh red,ALDH1A1 inh,HPGD inh,HTT ATP protect,PNC assembly inh,HttQ103 aggreg
COc1cc(Cl)cc(C2NC(=O)NC(C)=C2C(C)=O)c1OCC(=O)O (configuration not stated),-1.4%,2.24µM*,-9.3%,11.6%[10 µM],27.3,10.4%
Cc1ccc(-n2c(SCC(=O)Nc3cc(S(=O)(=O)N4CCOCC4)ccc3Cl)nc3ccccc3c2=O)cc1,-6.1%,5.1%,-4.6%,37.1%[10 µM],10.7,3.3%
CCC(=O)N1CCc2cc(S(=O)(=O)NCCCN3CCN(Cc4ccccc4)CC3)ccc21,-4.8%,17.8µM*,-17.9%,-1.7%,31.6,-24.8%
COc1cc(C2NC(=O)c3ccccc3O2)cc(OC)c1OC (configuration not stated),-1.9%,u,u,-7.1%,-0.3,19.3%
O=C(Nc1cccc(F)c1)N1CC2(CCN(C(=O)c3cccc(F)c3)CC2)C1,12.4%,-11.2%,-3.8%,-44.7%,x,x
CO/N=C/C1C(=O)NN=C1c1ccccc1 (configuration not stated),-5.2%,1.6%,x,-15.6%,x,15.9%
Cc1cc(C(=O)COC(=O)c2cccn2C)c(C)n1Cc1ccco1,13.1%,25.1µM*,x,-128.3%,x,u
COC(=O)NC/C=C\c1nc(CCCO)co1,x,-9.1%[13.5 µM],x,8.5%[10 µM],x,x
CC(NC(=O)COC(=O)C1CSC2(C)CCC(=O)N12)C12CC3CC(CC(C3)C1)C2 (configuration not stated),5.3%,4.47µM*,x,-44.9%,x,-0.6%
COc1cccc2c1C(=O)c1c(O)c3c(c(O)c1C2=O)C[C@@](O)(C(=O)CO)C[C@H]3O[C@H]1C[C@@H](N)[C@H](O)[C@@H](C)O1.[W],-17.5%[14.2 µM],-10.6%[13.5 µM],-3.0%,-43.2%[10 µM],x,x
O=C1C2=CC[C@H]3C(=O)N(C[C@@H]4CCCO4)C(=O)[C@@H]3[C@@H]2[C@H](O)[C@@H]2O[C@H]12,x,u,x,1.41µM*,x,x
O=C(c1cnccn1)N1CCC[C@@]2(CCN(Cc3nccs3)C2)C1,6.3%,-1.3%,-9.7%,u,x,x
CCC(=O)N1CCc2cc(S(=O)(=O)NCCC(=O)NC3CCCc4ccccc43)ccc21 (configuration not stated),2.6%,1.1%,-11.9%,-29.5%,-6.5,2.2%
O=C(Nc1ccc(O)c2c(=O)cc(-c3ccccc3Cl)oc12)c1cccc(Cl)c1,5.0%,9.1%,-10.3%,x,-80.0*,-3.0%
COc1ccc(NC2C[C@H]3CCCC(=O)N4CC[C@@H](C2)[C@@H]34)cc1 (some centres not stated),-12.8%[88.7 µM],4.0%,-0.1%,14.0%,x,x
COc1ccc(NS(=O)(=O)c2cc(C)ccc2C)cc1,-1.8%,0.562µM*,14.1µM*,-33.8%,16.2,17.2%
CCOC(=O)C1=C(C)NC(=O)NC1/C(C)=C/c1ccccc1 (configuration not stated),4.0%,-8.7%,1.2%,-10.1%,32.0,-16.7%
O=C(Nc1ccc(Cl)cn1)c1cc2ccccc2o1,3.8%,-6.1%,-18.5%,1.0%[10 µM],u,2.9%
CC1=C(C(=O)Nc2ccc(Cl)cc2)C(c2cccs2)n2nnnc2N1 (configuration not stated),6.8%,5.01µM*,-9.8%,-9.9%,-26.6,-9.9%

# Bioassay records: PubChem, National Center for Advancing Translational Sciences (NCATS)
